PMC4336329 (PLoS ONE, 2015)
The campaign covered roughly 310,000 compounds. About 14,000 (4.5%) showed an effect of 50% or more. The effect is printed as a negative number. Many of the other results were omitted from the sample, so strong results are more common in it than they were.

Each molecule was assayed against human ether-à-go-go-related gene (hERG) potassium channel (human, UniProt Q12809) (assay: primary screen, population patch clamp on CHO cells stably expressing hERG; higher = less effect of the substance).
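Note: peak tail current of the secondary pulse compared with the same well before compound.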

Chain of human ether-à-go-go-related gene (hERG) potassium channel (Q12809 whole entry, looked up): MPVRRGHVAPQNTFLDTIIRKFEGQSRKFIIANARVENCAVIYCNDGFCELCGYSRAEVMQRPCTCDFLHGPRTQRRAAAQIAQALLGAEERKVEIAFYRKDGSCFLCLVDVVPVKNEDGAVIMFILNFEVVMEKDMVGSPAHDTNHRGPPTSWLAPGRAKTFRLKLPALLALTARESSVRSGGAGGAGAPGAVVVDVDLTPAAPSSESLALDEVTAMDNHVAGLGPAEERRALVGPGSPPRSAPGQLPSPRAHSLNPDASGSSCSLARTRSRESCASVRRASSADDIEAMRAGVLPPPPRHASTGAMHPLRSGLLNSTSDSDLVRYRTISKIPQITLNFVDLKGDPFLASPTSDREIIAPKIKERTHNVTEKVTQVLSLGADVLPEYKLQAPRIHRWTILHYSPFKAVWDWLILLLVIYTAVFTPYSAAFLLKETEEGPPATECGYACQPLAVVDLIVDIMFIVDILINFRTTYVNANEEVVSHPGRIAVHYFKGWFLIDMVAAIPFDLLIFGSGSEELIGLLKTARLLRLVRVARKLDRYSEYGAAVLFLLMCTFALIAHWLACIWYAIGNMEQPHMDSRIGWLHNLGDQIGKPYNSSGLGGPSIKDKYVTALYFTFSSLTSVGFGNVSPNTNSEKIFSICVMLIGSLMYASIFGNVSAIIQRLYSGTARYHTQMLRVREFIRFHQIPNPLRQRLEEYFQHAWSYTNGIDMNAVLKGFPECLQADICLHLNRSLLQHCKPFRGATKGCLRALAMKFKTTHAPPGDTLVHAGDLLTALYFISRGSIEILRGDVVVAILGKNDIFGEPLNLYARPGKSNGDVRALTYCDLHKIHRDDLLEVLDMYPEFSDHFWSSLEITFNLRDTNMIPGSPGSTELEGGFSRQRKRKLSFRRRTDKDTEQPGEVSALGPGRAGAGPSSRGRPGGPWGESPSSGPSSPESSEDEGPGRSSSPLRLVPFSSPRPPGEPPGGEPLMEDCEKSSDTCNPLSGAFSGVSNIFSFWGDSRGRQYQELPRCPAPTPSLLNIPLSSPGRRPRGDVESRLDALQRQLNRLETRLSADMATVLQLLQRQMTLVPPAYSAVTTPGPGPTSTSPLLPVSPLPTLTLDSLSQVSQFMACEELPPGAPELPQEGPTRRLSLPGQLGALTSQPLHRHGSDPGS

SMILES	hERG current change (%, negative = inhibition) at 10uM [%]
COc1ccc(C(=O)NC2CCN(CC(=O)NCc3cccc(OC)c3)CC2)cc1	-19.9
N=c1c(C(=O)NCCc2ccccc2)cc2c(=O)n3ccccc3nc2n1Cc1ccco1	-77.9
Fc1ccccc1NC(=S)NNc1ncc(C(F)(F)F)cc1Cl	21.2
COC(=O)c1ccccc1NC(=O)NCc1ccccn1	-6.01
CC(CCc1ccccc1)NC(=O)CN1CCN(c2ccc(O)cc2)CC1 (centres unmarked)	-37.1
CCOC(=O)C1(CCOc2ccccc2)CCN(Cc2cc(OC)c3c(c2)OCO3)CC1	-72.1
Cc1ccc(-n2nc(C)c(/C=N/NC(=O)c3cccs3)c2Cl)cc1	5.12
COCCn1c(-c2cccc([N+](=O)[O-])c2)nc2c1c(=O)[nH]c(=O)n2Cc1ccccc1	-84.2
CS(=O)(=O)Nc1ccc2c(c1)ncn2CCc1ccccc1	-26.4
C=CCc1ccc(OCCOCCN(C)C)c(OC)c1.O=C(O)C(=O)O	-27.5
Cc1ccc(S(=O)(=O)NC(CC(=O)N2CCC3(CC2)OCCO3)c2ccco2)cc1 (centres unmarked)	3.51
N#Cc1cncc(-c2ccc3c(c2)OCCOCCOCCOCCOCCO3)n1	-86.9
O=C(CCn1c(=O)oc2ccccc21)Nc1ccc(C(=O)O)cc1	-45
CC(C)c1cc(C(=O)NCCc2ccccc2)no1	-40.1
COc1ccc(-n2c(-c3ccccc3Br)nc3ccccc3c2=O)cc1	-20.9
COCC(=O)N/N=C\c1cccc(OC)c1OC/C=C/c1ccccc1	-15.6
CCCCNC(=S)N/N=C/c1ccccc1F	2.81
O=C(CSc1nc2c(sc3ccccc32)c(=O)n1CCCN1CCCC1)NCc1ccco1	-73
CCCCn1c(O)c(C(C)=NC(C)c2ccccc2)c(=O)[nH]c1=O (centres unmarked)	-22.3
C/C=C(/C)C(=O)Nc1cccc(C2=NOC3(C2)C[C@@H](C(N)=O)N(C(=O)CCCCC)C3)c1 (some centres unmarked)	-40.1
COC(=O)c1sccc1NC(=S)Nc1cc(OC)ccc1OC	30.4
Cc1cc(C)nc(SCCC(=O)Nc2ccc(F)cc2)n1	7.84
COc1ccccc1CNCCc1ccc(F)cc1.O=C(O)C(=O)O	-33.8

SMILES	hERG current change (%, negative = inhibition) at 10uM [%]
CC1(C)SC(=S)N(/N=C/c2cccnc2)C1N(O)C(=O)Nc1ccccc1 (centres unmarked)	-5.91
O=C(CN1CCOCC1)N/N=C/c1ccccc1	-14.4
CC1(C)CN(c2cccc(Br)c2)C1=O	7.96
Cc1ccc(N(CC(=O)NCCc2ccccc2)C(=O)c2csnn2)cc1	-15.4
COc1ccc(CNC(=O)c2nnn(CC(=O)Nc3cc(C)cc(C)c3)c2N)cc1	11.9
CCOc1ccc(N2CC(C(=O)Nc3nnc(CC)s3)CC2=O)cc1 (centres unmarked)	-53.6
Cc1noc(C)c1S(=O)(=O)N1CCCN(C(=O)/C=C/c2ccccc2F)CC1	-70.9
Cc1nn(CC(=O)NCCN2CCCCC2C)c(=O)c2cc(-c3ccccc3)nn12 (centres unmarked)	-48.4
CCc1c2c(nc3ccc(OC(=O)N4CCC(N5CCCCC5)CC4)cc13)-c1cc3c(c(=O)n1C2)COC(=O)[C@]3(O)CC.Cl.O	12.8
CCc1ccccc1NC(=O)CN1CCN(CC(=O)NCc2ccc(Cl)cc2)CC1	-46.6
O=C(CSc1ccccn1)Nc1ccc(Cl)c([N+](=O)[O-])c1	-19.6
O=C(NCCc1ccccc1)C1CCCN(c2ncnc3c2nc2n3CCCCC2)C1 (centres unmarked)	-59.9
CCOC(=O)c1c(-c2ccccc2)csc1NC(=O)/C(C#N)=C/c1ccc(O)c(OC)c1	-7.1
Cc1ccc(OCCCN2CCCC2)c(C)c1.O=C(O)C(=O)O	-27.2
O=C(c1cccc(N2C(=O)C3C4C=CC(C4)C3C2=O)c1)N1CCN(c2ccccc2)CC1 (centres unmarked)	-1.68
O=C(Nc1ccccc1N1CCCC1)c1ccc(Cl)cc1Cl	8.88
CSc1cccc(NC(=O)CCCOc2ccc(Cl)cc2C)c1	-2.48
CN(c1ccc(C(=O)NCc2ccco2)cc1)S(C)(=O)=O	5.87
O=C(C[n+]1cccc(NC(=O)c2ccccc2)c1)c1cccc([N+](=O)[O-])c1.[Br-]	-76.3
CN(Cc1ccccc1NCC(=O)Nc1ccccc1C#N)C1CCCCC1	-33
CC12CC3CC(C)(C1)CC(C(=O)NCc1cccnc1)(C3)C2	-11.6
COc1ccsc1NC(=O)OCc1ccc(Cl)cc1	-77.8
Cc1c(C(=O)Nc2ccc(F)cc2)sc2ncn(CC(=O)N3CCCCC3)c(=O)c12	1.43

SMILES	hERG current change (%, negative = inhibition) at 10uM [%]
O=C(C[n+]1cccc2ccccc21)c1ccccc1.[Br-]	-1.84
CS(=O)(=O)CCC(C(=O)OCc1ccc(Br)cc1)N1C(=O)c2ccccc2C1=O (centres unmarked)	-0.0845
CCNS(=O)(=O)c1ccc(CCC(=O)N2CCN(c3ccccc3)CC2)cc1	-16.8
COc1cccc(CC2(CO)CCCN(C/C=C/c3ccccc3OC)C2)c1 (centres unmarked)	-73.2
O=C(CN1CCN(S(=O)(=O)c2ccc(F)cc2)CC1)Nc1ccc(F)cc1F	-60.3
COc1ccc(C(=O)Nc2cccc3ccccc23)cc1	1.02
Nc1n[nH]c(-c2ccc([N+](=O)[O-])cc2[N+](=O)[O-])n1	15.4
Cc1cccc(NC(=O)COc2ccccc2C(=O)NC(C)c2ccccc2)c1 (centres unmarked)	-8.56
c1cn(CCCNc2ncnc3nc[nH]c23)cn1	8.93
COc1ccccc1C(=O)NCCC(=O)Nc1nc2ccccc2[nH]1	-12.6
CCOC(=O)Cc1csc(NC(=O)c2cccc(Cl)c2)n1	-13
O=C(c1ccc(OC2CCN(CCc3ccccc3)CC2)cc1)N1CCCC(CO)C1 (centres unmarked)	-12.4
Cc1ccc(S(=O)(=O)N2CCN(CC(=O)N/N=C\C(Cl)=C\c3ccccc3)CC2)cc1	-48
Cc1cccc(NC(=O)c2cc3c(s2)-c2c(C)cccc2OC3)n1	29.2
Cc1cccn2c(=O)nc(SCC(=O)N3CCOCC3)nc12	9.72
CC(NC(N)=O)C(=O)OCC(=O)c1ccc(-c2ccccc2)cc1 (centres unmarked)	10.8
O=C(CSc1nc2c(sc3ccccc32)c(=O)n1CCCN1CCCC1)NCC1CCCO1 (centres unmarked)	-61.6
Cc1ccc(NC(=O)CN2CCOCC2)cc1C	14.3
O=C(NCCOc1ccccc1Cl)c1ncn[nH]1	-2.83
COc1cc2c(cc1OC)CN(CCC(=O)c1ccc(Br)cc1)CC2	-66.9
COc1ccc(N2CCN(Cc3nc4ccccc4n3C)CC2)cc1	-18.2
NC(=O)c1ccc(-n2nnnc2SCC(=O)Nc2ccccc2F)cc1	18.9
COc1cc(CNc2cccc(C(=O)O)c2)cc(Br)c1OCC(=O)NC(C)(C)C	2.52

SMILES	hERG current change (%, negative = inhibition) at 10uM [%]
CCOC(=O)C1CCN(C(=O)c2ccc(Cl)c(S(=O)(=O)N3CCOCC3)c2)CC1	-32.4
Cc1cc(C)c(S(=O)(=O)N2CCCOC2CNC(=O)C(=O)NCc2cccnc2)c(C)c1 (centres unmarked)	8.23
O=C(c1ccc(Cl)cc1)C1CCCN(C2CCSCC2)C1 (centres unmarked)	-78.9
CCN(CC)CCn1c(=S)[nH]c2cc3c(cc2c1=O)OCO3	-24.2
CCC(C(=O)OCC(=O)c1c(N)n(CC(C)C)c(=O)n(C)c1=O)c1ccccc1 (centres unmarked)	-2.13
COc1ccc(-c2csc(NC(=O)CSc3nc(C)nc4sc(C(=O)O)c(C)c34)n2)cc1	11.9
CC(=O)Nc1c(O)nc(SCC(=O)Nc2cccc(C)c2)[nH]c1=O	14.8
COc1cccc2c(C)cc(N3CCCCCC3)nc12	-52.9
COc1ccc(OC)c(CNc2ccc3c(c2)nc(C)n3C)c1	-68.4
CC(CCc1ccccc1)NC(=O)CN1CCN(Cc2ccccc2)C1=O (centres unmarked)	-18.2
CCOc1ccc2nc(NC(=O)CSc3nc4cccnc4n3C)sc2c1	17.4
N#Cc1c(SCC(=O)Nc2nc3ccccc3s2)sc2c(O)cc(=O)[nH]c12	20.7
Cc1c(CNCCc2ccc(Cl)cc2)c(C(=O)O)c(C)n1Cc1ccccc1	-50.1
CCN(CC)CCNC(=O)c1ccc(NC(=O)c2c(C)nn(-c3ccc(F)cc3)c2Cl)cc1	-60
O=C(O)C1CC(=O)N(c2ccc(F)c(F)c2)C1 (centres unmarked)	13
Fc1cccc(CSc2ccc3nnc(-c4cccnc4)n3n2)c1	-69
CCOC(=O)C1=C(C)NC(=O)NC1	-3.56
CCCCc1ccc(-c2nc(-c3ccncc3)no2)cc1	16
O=C(c1ccco1)N(Cc1cccc(F)c1)C1CCS(=O)(=O)C1 (centres unmarked)	-5.78
CC(C)CN1C(=O)c2ccc(C(=O)Nc3ccccn3)cc2C1=O	-14.7
